Assay [1] is described as follows: qHTS for Inhibitors of Plasmodium falciparum (DD2) proliferation (AID 504314).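 Further: parasite DNA measured by SYBR Green fluorescence after red cell lysis.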 Particulars: P. falciparum Dd2 in erythrocytes, SYBR Green growth, 72 h; series mostly up to 1.12 µM. The method in brief: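 Quantitative HTS growth inhibition: SYBR Green I binding to parasite DNA after 72 h drug exposure of infected erythrocytes (0.3% parasitemia, 2.5% hematocrit). Signals normalized per plate to inhibitor and vehicle wells.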
On the technique in general: Quantitative high-throughput screening tests each substance at several concentrations.

Assay [2] in a line: qHTS for Inhibitors of Plasmodium falciparum (GB4) proliferation (AID 504315). Further: nearly all actives have a fitted effect of over 50% in size. The conditions noted are these: P. falciparum GB4 in erythrocytes, SYBR Green DNA, 72 h; series mostly up to 6.7 µM. Put shortly: (§1)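 Erythrocytes infected with P. falciparum line (0.3% parasitemia, 2.5% hematocrit final) incubated with compounds 72 h at 37 °C, 5% CO2; SYBR Green lysis buffer added, fluorescence read next day. Normalized to 0.29 uM artemisinin and DMSO.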

Assay [3] in a line: qHTS for Inhibitors of Plasmodium falciparum (CP250) proliferation (AID 504320). Particulars: P. falciparum CP250 in erythrocytes, SYBR Green DNA, 72 h; series mostly up to 6.7 µM. Put shortly:
as §1

Assay [4] in a line: qHTS for Inhibitors of Plasmodium falciparum (7G8) proliferation (AID 504316). Further: nearly all actives have a fitted effect of over 65% in size. Further: potency means the concentration at half of the fitted maximal effect. Particulars: P. falciparum 7G8 in erythrocytes, SYBR Green DNA, 72 h; series mostly up to 6.7 µM. Put shortly:
as §1

A short description of assay [5]: qHTS for Inhibitors of Plasmodium falciparum (HB3) proliferation (AID 504318). Further: nearly all actives have a fitted effect of over 60% in size. Further: potency means the concentration at half of the fitted maximal effect. Particulars: P. falciparum HB3 in erythrocytes, SYBR Green DNA, 72 h; series mostly up to 7.21 µM. The method in brief: as §1

Drawing on PubChem BioAssay (NCATS), this text covers Potency for 25 molecules.

Results filed as inconclusive are left out. Activity calls are given as the source filed them. The call rests on the fitted dose curve; in most records, active means well fitted curve in the direction sought with a large enough effect; inconclusive means small, poorly fitted or top-dose-only effect, or another doubt; inactive means no such curve, though single readings can be large; an effect the other way counts as inactive or inconclusive.

Regarding `COC(=O)CCCC1=CC2=C(c3ccccc3)C(=O)C(C)(OC(=O)C3CCCC3)C(=O)C2=CN1CCCOC(C)C` (configuration not stated), the Potency entry in assay [1], in assay [2] and in assay [3] was “inactive” in each case.

As to `COC(=O)C1=C(C(=O)OC)[C@@H]2N(Cc3ccccc3)c3ccccc3[C@@]23C[C@@H](C(=O)OC)N(S(=O)(=O)c2ccc([N+](=O)[O-])cc2)C3=N1`, the Potency result in assay [1] is “inactive”. The Potency in assay [4] was 1690 nM (active); in assay [5], 1900 nM (active).

Turning to `COC(=O)C1=C(C(=O)OC)[C@@H]2N(C)c3ccccc3[C@@]23C[C@@H](C(=O)OC)N(S(=O)(=O)c2c(C)noc2C)C3=N1`, the Potency result in assay [1], in assay [2] and in assay [3] was “inactive” each time.

As for `CC1(OC(=O)CCc2ccccc2)C(=O)C=C2C=C(c3ccc(C#N)cc3)N(C3CCCC3)C=C2C1=O` (configuration not stated), the Potency result in assay [1], in assay [2] and in assay [3] was “inactive” in each case.

For the molecule `COC(=O)C1=C(C(=O)OC)[C@@H]2N(C)c3ccccc3[C@@]23C[C@@H](C(=O)OC)N(S(=O)(=O)c2cccs2)C3=N1`, the Potency result in assay [1], in assay [2] and in assay [3] was “inactive” throughout.

Turning to `CCCCS(=O)(=O)N1C2=NC(C(=O)OC)=C(C(=O)OC)[C@@H]3N(C)c4ccc(OC)cc4[C@]23C[C@H]1C(=O)OC`, the Potency result in assay [1], in assay [2] and in assay [3] was “inactive” each time.

With `CCCCc1nc2c(c3c1C[C@H](C)OC3)CN(S(=O)(=O)c1c(C)noc1C)CC2`, the Potency entry in assay [1], in assay [4], in assay [5] and in assay [3] was “inactive” each time.

Turning to `CCCCS(=O)(=O)N1CCc2nc(COc3ccccc3)c3c(c2C1)CO[C@@H](C)C3`, the Potency entry in assay [1], in assay [4], in assay [5] and in assay [3] was “inactive” in each case.

`CCCCc1nc2c(c3c1C[C@H](C)OC3)CN(C(=O)c1cc(I)ccc1F)CC2`: the Potency entry in assay [1], in assay [2] and in assay [3] was “inactive” in each case.

Regarding `CC#CCN1c2ccccc2[C@]23C[C@@H](C(=O)OC)N(C(=O)c4cc(C)oc4C)C2=NC(C(=O)OC)=C(C(=O)OC)[C@H]13`, the Potency result in assay [1] was “inactive”. Moreover, the Potency in assay [4] was 1510 nM (active).

For `COC/C=C/C1=CC2=CC(=O)C(C)(OC(=O)c3cnc4ccccc4n3)C(=O)C2=CN1c1ccc(OC)cc1` (configuration not stated), the Potency result in assay [1], in assay [2] and in assay [3] was “inactive” each time.

In the case of `CC1(OC(=O)CCc2ccccc2)C(=O)C=C2C=C(c3ccc(C#N)cc3)N(CCc3c[nH]c4ccccc34)C=C2C1=O` (configuration not stated), the Potency entry in assay [1], in assay [2] and in assay [3] was “inactive” each time.

Consider `C[C@@H]1C[C@](C)(C(=O)c2ccc3ccccc3c2)C=C1c1ccc2ccccc2c1`, for which the Potency result in assay [1], in assay [2] and in assay [3] was “inactive” in each case.

In the case of `COc1ccc(-c2nc3c(c4c2C[C@H](c2ccccc2)OC4)CN(S(=O)(=O)c2c(C)noc2C)CC3)c(C)c1`, the Potency result in assay [1] was “inactive”. Moreover, the Potency is 1690 nM (active) in assay [4] and 2130 nM (active) in assay [5].

For `C[C@H]1Cc2c(COc3ccccc3)nc3c(c2CO1)CN(C(=O)Cc1cccs1)CC3`, the Potency result in assay [1], in assay [2] and in assay [3] was “inactive” in each case.

Take `COC(=O)CCC(=O)OC1(C)C(=O)C2=CN(Cc3ccco3)C(c3ccc(OC)cc3)=CC2=C(Br)C1=O` (configuration not stated): the Potency result in assay [1], in assay [2] and in assay [3] was “inactive” each time.

For the molecule `C=CCN1c2ccccc2[C@]23C[C@@H](C(=O)OC)N(S(=O)(=O)c4ccc5c(c4)OCCN5C)C2=NC(C(=O)OC)=C(C(=O)OC)[C@H]13`, the Potency result in assay [1] is “inactive”. In addition, the Potency in assay [4] was 1690 nM (active).

On to `C=CCN1C=C2C(=O)C(C)(OC(=O)CCc3ccccc3)C(=O)C=C2C=C1c1ccc(C#N)cc1` (configuration not stated), for which the Potency result in assay [1], in assay [2] and in assay [3] was “inactive” in each case.

In the case of `CCCCS(=O)(=O)N1C2=NC(C(=O)OC)=C(C(=O)OC)[C@@H]3N(C)c4ccccc4[C@]23C[C@H]1C(=O)OC`, the Potency result in assay [1], in assay [2] and in assay [3] was “inactive” each time.

In the case of `COC(=O)C1=C(C(=O)OC)[C@@H]2N(C)c3ccc(OC)cc3[C@@]23C[C@@H](C(=O)OC)N(S(=O)(=O)c2ccc(Br)cc2)C3=N1`, the Potency entry in assay [1] was “inactive”. Besides, the Potency in assay [4] is 1510 nM (active).

For the molecule `C=CCN1c2ccccc2[C@]23C[C@@H](C(=O)OC)N(S(=O)(=O)c4ccc(C#N)cc4)C2=NC(C(=O)OC)=C(C(=O)OC)[C@H]13`, the Potency entry in assay [1], in assay [2] and in assay [3] was “inactive” each time.

On to `COC(=O)[C@H]1[C@@H](C)N(Cc2ccccc2)C(=O)N[C@H]1c1ccccc1`, for which the Potency entry in assay [1], in assay [2] and in assay [3] was “inactive” in each case.

With `C=CCN1c2ccccc2[C@]23C[C@@H](C(=O)OC)N(S(=O)(=O)c4ccc(Br)cc4)C2=NC(C(=O)OC)=C(C(=O)OC)[C@H]13`, the Potency entry in assay [1] and in assay [4] was “inactive” in each case.

For the molecule `COC(=O)C1=C(C(=O)OC)[C@@H]2N(Cc3ccccc3)c3ccccc3[C@@]23C[C@@H](C(=O)OC)N(S(=O)(=O)c2c(C)noc2C)C3=N1`, the Potency result in assay [1] was “inactive”. Moreover, in assay [4], the Potency is 1690 nM (active).

`Cc1cc2c(c(=O)n1-c1ccccc1)[C@H]1O[C@](c3ccsc3)(Cc3cc(C#N)ccc31)O2`: the Potency entry in assay [1], in assay [2] and in assay [3] was “inactive” each time.
